This passage reports inhibition results from PubChem BioAssay AID651548 (Broad Institute, 2012).

The structures appear in SMILES notation. In all, about 57,000 compounds went through this assay and about 200 (0.35%) were called active. Only a selection was taken, and actives are over-represented in it overall. A number with no mark means an inactive call.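 Rule for the calls: active = mean inhibition of replicates at least 50% and every single replicate also reaching 50%; inconclusive = mean inhibition at least 50% but some replicate falls below 50%; inactive = mean inhibition under 50%.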

A word on the inhibition: it is the change of the read-out against control, counted positive when it falls.

This assay deals with Histone-lysine N-methyltransferase EZH2 (Homo sapiens) (UniProt Q15910). Description: EZH2/PRC2 methyltransferase inhibitors, primary screen, biochemical, DELFIA time-resolved fluorescence, single point (AID 651548).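 Note: dimethyl H3K27 on biotinylated H3 21-44 peptide detected by antibody; plate controls were median neutral control wells for no effect and median positive control wells for full effect.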 Particulars: PRC2 H3K27 methylation, DELFIA TRF, 1 h; at 12.5 µM; hits give high values.
Sequence of Histone-lysine N-methyltransferase EZH2 (Homo sapiens) (Q15910 whole entry, looked up): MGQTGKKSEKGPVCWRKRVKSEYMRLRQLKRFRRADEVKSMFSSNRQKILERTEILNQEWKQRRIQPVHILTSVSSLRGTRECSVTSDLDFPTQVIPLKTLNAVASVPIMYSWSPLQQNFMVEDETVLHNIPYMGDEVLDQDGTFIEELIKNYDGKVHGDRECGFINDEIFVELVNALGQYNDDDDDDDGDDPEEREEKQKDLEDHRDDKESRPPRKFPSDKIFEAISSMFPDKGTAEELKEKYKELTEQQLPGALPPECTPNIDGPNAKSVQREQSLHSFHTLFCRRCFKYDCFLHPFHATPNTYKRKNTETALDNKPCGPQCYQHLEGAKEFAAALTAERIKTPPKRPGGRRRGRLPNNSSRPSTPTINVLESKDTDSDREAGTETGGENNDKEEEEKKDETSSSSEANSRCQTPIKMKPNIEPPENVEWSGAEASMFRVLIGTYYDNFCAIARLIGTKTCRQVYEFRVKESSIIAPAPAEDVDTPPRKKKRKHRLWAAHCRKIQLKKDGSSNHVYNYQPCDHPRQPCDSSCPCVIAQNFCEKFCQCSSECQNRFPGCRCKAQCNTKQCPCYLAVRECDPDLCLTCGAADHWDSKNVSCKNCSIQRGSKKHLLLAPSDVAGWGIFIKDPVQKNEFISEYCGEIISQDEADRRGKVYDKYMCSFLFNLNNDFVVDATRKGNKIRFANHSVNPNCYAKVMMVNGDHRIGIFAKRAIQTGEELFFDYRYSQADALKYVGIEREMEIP
Consider `O=C(C[C@@H]1CC[C@@H](NC(=O)C2CC2)[C@H](CO)O1)NCc1ccncc1`, for which the inhibition was 9.6%.
Then `CCCC(=O)Nc1ccc2c(c1)C(=O)N(C)C[C@@H](OC)[C@@H](C)CN(C(=O)CC)[C@H](C)CO2`, with 8.4%; and `COc1ccccc1NC(=O)N[C@H]1CC[C@@H](CC(=O)N[C@@H](C)c2ccccc2)O[C@H]1CO`, with -11.3%; and `CN(C)CCCNC(=O)C[C@H]1C=C[C@@H](NC(=O)Cc2cccnc2)[C@H](CO)O1`, with 13.4%.
Regarding `COc1ccccc1CNC(=O)C[C@H]1C[C@H]2c3cc(NS(=O)(=O)c4ccc(F)cc4)ccc3O[C@H]2[C@@H](CO)O1`, the inhibition is -7.14%.
The figure for `O=C(C[C@@H]1C=C[C@@H](NC(=O)C2CC2)[C@H](CO)O1)NCCCN1CCOCC1` is -1.42%.
As for `COc1cccc(-c2cnc3c(c2)C(=O)N([C@H](C)CO)C[C@@H](C)[C@H](CN(C)Cc2ccc(F)cc2)O3)c1`, the inhibition is 10%.
On to `COc1ccccc1-c1cccc(-c2nc(C(=O)N3CCN(C)CC3)cc3c2[C@H](CCO)N([S@@](=O)C(C)(C)C)C3)c1`, for which the inhibition is 1.13%.
Then `CCC(=O)Nc1ccc2c(c1)C(=O)N(C)C[C@H](OC)[C@@H](C)CN(Cc1cccnc1)[C@H](C)CO2`, with 2.36%; and `COc1ccccc1NC(=O)N[C@H]1CC[C@H](CCNS(=O)(=O)c2ccc(Cl)cc2)O[C@H]1CO`, with 47.2%; and `COc1cccc(S(=O)(=O)Nc2ccc3c(c2)[C@@H]2C[C@@H](CC(=O)NCc4ccc(Cl)cc4)O[C@H](CO)[C@@H]2O3)c1`, with -2.95%.
Then `CO[C@@H]1CN(C)C(=O)c2cc(NC(=O)c3ccccc3)ccc2OC[C@@H](C)N(C(C)=O)C[C@@H]1C`, with 4.81%; and `Cc1ccccc1S(=O)(=O)NCC[C@@H]1CC[C@H](NC(=O)C2CC2)[C@@H](CO)O1`, with -14.1%; and `C[C@@H]1CN([C@@H](C)CO)S(=O)(=O)c2ccc(C#CCC3CCCC3)cc2O[C@@H]1CN(C)C`, with -6.13%.
Then `CN(C)C(=O)C[C@H]1C[C@H]2c3cc(NC(=O)Nc4ccc(C(F)(F)F)cc4)ccc3O[C@H]2[C@@H](CO)O1`, with -22.5%; and `CO[C@@H]1CN(C)C(=O)c2ccc(NC(=O)Nc3c(C)noc3C)cc2OC[C@@H](C)NC[C@H]1C`, with 0.549%; and `CN1CCN(C(=O)C[C@@H]2C[C@@H]3c4cc(NC(=O)c5ccc6c(c5)OCO6)ccc4O[C@@H]3[C@H](CO)O2)CC1`, with -2.8%.
As for `CCCN(C)C[C@H]1OCCCC[C@H](C)Oc2ccc(NS(=O)(=O)c3ccc(C)cc3)cc2C(=O)N([C@@H](C)CO)C[C@H]1C`, the inhibition was -43.7%.
For `C[C@H]1CN([C@@H](C)CO)C(=O)c2cc(Br)cnc2O[C@@H]1CN(C)S(=O)(=O)c1ccc(F)cc1`, the inhibition is 30.8%.
The figure for `O=C(C[C@H]1C[C@H]2c3cc(NC(=O)Nc4ccccc4)ccc3O[C@H]2[C@H](CO)O1)NC1CCCC1` is 2.44%.
As for `COCC(=O)Nc1ccc2c(c1)[C@@H]1C[C@H](CC(=O)NCc3cc(F)ccc3F)O[C@@H](CO)[C@@H]1O2`, the inhibition is -6.69%.
As for `CO[C@H]1CN(C)C(=O)c2cc(NC(=O)NC(C)C)ccc2OC[C@@H](C)NC[C@@H]1C`, the inhibition was 4.41%.
For `CCC(=O)Nc1ccc2c(c1)OC[C@@H](C)N(Cc1cncnc1)C[C@H](C)[C@@H](OC)CN(C)C2=O`, the inhibition is -1.64%.
`O=C(Nc1ccccc1F)N[C@@H]1CC[C@H](CCNC(=O)C2CC2)O[C@@H]1CO`: the inhibition was -5.22%.
The figure for `CO[C@@H]1CN(C)C(=O)c2cc(NC(=O)c3cnccn3)ccc2OC[C@@H](C)N(C(=O)C2CC2)C[C@@H]1C` is 3.91%; for `CN(C)CC(=O)Nc1ccc2c(c1)[C@H]1C[C@@H](CC(=O)NCc3ccccn3)O[C@@H](CO)[C@H]1O2` it is -17%; for `C[C@@H]1CN([C@@H](C)CO)S(=O)(=O)c2ccc(-c3ccc(C#N)cc3)cc2O[C@H]1CN(C)Cc1ccccn1` it is 5.38%.
For `CO[C@@H]1CN(C)C(=O)c2cc(NC(=O)NC3CCCCC3)ccc2OC[C@H](C)N(CC2CC2)C[C@H]1C`, the inhibition was -6.48%.
The figure for `O=C(C[C@@H]1C=C[C@H](NC(=O)C2CCC2)[C@@H](CO)O1)NCC1CC1` is 10.5%.
As for `C[C@@H]1CN([C@H](C)CO)S(=O)(=O)c2ccc(C#CC3(O)CCCC3)cc2O[C@@H]1CN(C)C(=O)c1cccnc1`, the inhibition was 5.12%.
The figure for `CCC(=O)N1C[C@H](C)[C@H](OC)CN(C)C(=O)c2ccc(NC(=O)c3cnccn3)cc2OC[C@@H]1C` is 10.3%.
Then `CO[C@@H]1CN(C)C(=O)c2cc(NC(=O)Nc3ccc4c(c3)OCO4)ccc2OC[C@@H](C)NC[C@@H]1C`, with 3.91%.
Regarding `O=C(N[C@@H]1CC[C@@H](CC(=O)N2CCc3ccccc3C2)O[C@@H]1CO)C1CCOCC1`, the inhibition was -3.58%.
On to `C[C@@H]1CN([C@@H](C)CO)S(=O)(=O)c2ccc(-c3ccc(F)cc3)cc2O[C@H]1CN(C)C(=O)c1ccccc1F`, for which the inhibition was -11%.
The figure for `CO[C@@H]1CN(C)C(=O)c2ccc(NC(=O)C3CCC3)cc2OC[C@H](C)N(C(=O)CN(C)C)C[C@H]1C` is 0.087%.
Take `C[C@@H]1CN([C@H](C)CO)S(=O)(=O)c2ccc(C#Cc3ccccc3F)cc2O[C@@H]1CN(C)C(=O)c1ccc2c(c1)OCO2`: the inhibition was -7.72%.
Then `CC1=COC(O[C@@H]2O[C@H](CO)[C@@H](O)[C@H](O)[C@H]2O)C2C1CC(O)C2CO` (some centres not stated), with 58.6% (active); and `CN(C)CC(=O)N[C@H]1CC[C@@H](CCNC(=O)C2CCCC2)O[C@@H]1CO`, with 4.19%; and `COC(=O)C1=CO[C@@H](O[C@@H]2O[C@H](CO)[C@@H](O)[C@H](O)[C@H]2O)[C@@H]2[C@@H](C)[C@@H](OC(=O)C3=CO[C@@H](O[C@@H]4O[C@H](CO)[C@@H](O)[C@H](O)[C@H]4O)[C@@H]4[C@@H](C)[C@@H](OC(C)=O)C[C@H]34)C[C@H]12`, with -4.29%.
The figure for `COc1cccc(S(=O)(=O)N[C@@H]2C=C[C@H](CC(=O)NC3CCC3)O[C@H]2CO)c1` is 4.61%.
Then `C[C@H]1CN([C@@H](C)CO)S(=O)(=O)c2ccc(-c3cccnc3)cc2O[C@H]1CN(C)C(=O)C1CCCCC1`, with 0.754%; and `CO[C@@H]1CN(C)C(=O)c2cc(NC(=O)C3CCC3)ccc2OC[C@H](C)N(C(=O)CN(C)C)C[C@@H]1C`, with -0.841%.
Turning to `CCOC(=O)C1CCCN(C(=O)c2c[nH]n3c(=O)c(Cc4ccc(Cl)cc4)c(C)nc23)C1` (configuration not stated), the inhibition was 11.7%.
The figure for `COC(=O)[C@H](Cc1ccc(N=[N+]=[N-])cc1)N1CC2=C[C@@H](C3CC3)n3c(=O)n(C)c(=O)n3[C@H]2[C@@H]1[C@@H](O)Cc1ccccc1` is 1.09%; for `CCC(=O)N1C[C@@H](C)[C@H](OC)CN(C)C(=O)c2ccc(NC(=O)COC)cc2OC[C@@H]1C` it is 2.05%; for `CCC(=O)N(C)C[C@H]1Oc2cc(C#CC3CCCC3)ccc2S(=O)(=O)N([C@H](C)CO)C[C@@H]1C` it is 10%.
The figure for `CNC[C@H]1OCCCC[C@H](C)Oc2ccc(NS(C)(=O)=O)cc2C(=O)N([C@@H](C)CO)C[C@H]1C` is 5.37%; for `CO[C@@H]1CN(C)C(=O)c2cc(NC(C)=O)ccc2OC[C@@H](C)N(C(=O)NC2CCCCC2)C[C@H]1C` it is 3.91%.
The figure for `COCC(=O)Nc1ccc2c(c1)C(=O)N(C)C[C@H](OC)[C@@H](C)CN(CC1CC1)[C@@H](C)CO2` is 9.52%.
With `COc1cccc(NC(=O)N[C@H]2C=C[C@@H](CC(=O)Nc3ccc(-c4ccccc4)cc3)O[C@@H]2CO)c1`, the inhibition is -1.25%.
Consider `CN(C)CC(=O)N[C@@H]1CC[C@@H](CCn2cc(C3CC3)nn2)O[C@H]1CO`, for which the inhibition is -8.32%.
The figure for `C/C=C/c1ccc2c(c1)O[C@H](CN(C)C(=O)C1CCCCC1)[C@@H](C)CN([C@@H](C)CO)S2(=O)=O` is 13.7%; for `CCCN1C[C@H](C)[C@@H](OC)CN(C)C(=O)c2ccc(NC(=O)C3CCOCC3)cc2OC[C@H]1C` it is 7.14%.
Then `O=C(Nc1ccccc1)N[C@@H]1CC[C@H](CCn2cc(C3(O)CCCC3)nn2)O[C@@H]1CO`, with -9.38%; and `CCCCCc1ccc(/C=C/C(=O)Nc2ccccc2C(=O)O)cc1`, with 61.8% (active); and `CC(C)NC(=O)Nc1ccc2c(c1)CC(=O)N([C@H](C)CO)C[C@H](C)[C@@H](CN(C)C(=O)Nc1ccc(F)cc1)O2`, with -14.2%.
In the case of `C[C@@H](NC(=O)C[C@@H]1C[C@@H]2c3cc(NC(=O)c4cccnc4)ccc3O[C@@H]2[C@H](CO)O1)c1ccccc1`, the inhibition was 4.89%.
The figure for `O=C(CCCCCCC(=O)Nc1ccccc1O)N/N=C/c1ccc(Oc2ccccc2)cc1` is 60.3% (active); for `O=C(C[C@H]1C=C[C@H](NC(=O)Nc2ccc(C(F)(F)F)cc2)[C@@H](CO)O1)NCCN1CCCC1` it is 11.8%.
As for `O=C(C[C@@H]1C=C[C@H](NC(=O)C2CCOCC2)[C@H](CO)O1)NCc1ccncc1`, the inhibition is 7.09%.
For `O=C(Nc1ccccc1)N[C@H]1CC[C@H](CCNC(=O)c2ccccc2F)O[C@H]1CO`, the inhibition is -1.66%.
On to `CCNC(=O)C[C@@H]1CC[C@@H](NC(=O)NC2CCCCC2)[C@H](CO)O1`, for which the inhibition was -1.26%.
